Experiment [1] in a line: A CellTox Green Cytotoxicity Assay to monitor cytotoxicity in HEK293 cells - 32 hour (AID 1224881). Further: nearly all actives have a fitted effect of over 40% in size. The gist of the method:
(§1)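 Cytotoxicity was tracked continuously in HEK293 cells by a DNA-binding dye excluded from viable cells. Compounds were transferred in DMSO 5 h after seeding; fluorescence was recorded at intervals up to 40 h.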

A short description of experiment [2]: A CellTox Green Cytotoxicity Assay to monitor cytotoxicity in HepG2 cells - 0 hour (AID 1224882). Further: nearly all actives have a fitted effect of over 35% in size. The gist of the method:
(§2)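 Real-time, homogeneous cytotoxicity readout: dead-cell DNA staining by CellTox Green in HepG2 monolayers, fluorescence measured at timed intervals up to 40 h of continuous compound exposure.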

The nature of experiment [3]: A CellTox Green Cytotoxicity Assay to monitor cytotoxicity in HepG2 cells - 32 hour (AID 1224883). Further: nearly all actives have a fitted effect of over 50% in size. The procedure, abridged: as §2
A short description of experiment [4]: A CellTox Green Cytotoxicity Assay to monitor cytotoxicity in HEK293 cells - 8 hour (AID 1224884). Further: nearly all actives have a fitted effect of over 35% in size. The procedure, abridged:
as §1

Experiment [5] can be described thus: qHTS RealTime-Glo MT Cell Viability Assay in HepG2 cells - 16 hour (AID 1224885). Further: nearly all actives have a fitted effect of over 50% in size. The gist of the method: (§3)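 Viability was tracked continuously by NanoLuc luminescence from prosubstrate reduced by living HepG2 cells, at successive time points over 40 h of compound exposure. Cells with reagent were preincubated 5 h at 37 °C before compound addition.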
The nature of experiment [6]: qHTS RealTime-Glo MT Cell Viability Assay in HEK293 cells - 24 hour (AID 1224886). Further: top concentration of the series differs between compounds; nearly all actives have a fitted effect of over 50% in size. The gist of the method:
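Viability tracked continuously by luminescence as live cells reduce a prosubstrate for NanoLuc; HEK293 cells preincubated 5 h, compound-treated at 37 C, and read at 0, 8, 16, 24, 32 and 40 h.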

Experiment [7] in a line: qHTS RealTime-Glo MT Cell Viability Assay in HEK293 cells - 8 hour (AID 1224887). Further: top concentration of the series differs between compounds; nearly all actives have a fitted effect of over 50% in size. The procedure, abridged:
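Nonlytic bioluminescent viability monitoring. HEK293 at 600 cells/well with reagent; 5 h settle; compound transfer by pintool; plates held at 37 C and read at set time points.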

Experiment [8] in a line: A CellTox Green Cytotoxicity Assay to monitor cytotoxicity in HEK293 cells - 16 hour (AID 1224888). Further: nearly all actives have a fitted effect of over 35% in size. The gist of the method: as §1
A short description of experiment [9]: qHTS RealTime-Glo MT Cell Viability Assay in HepG2 cells - 0 hour (AID 1224889). Further: nearly all actives have a fitted effect of over 50% in size. Further: potency means the concentration at half of the fitted maximal effect. The gist of the method: as §3
A short description of experiment [10]: A CellTox Green Cytotoxicity Assay to monitor cytotoxicity in HepG2 cells - 8 hour (AID 1224890). Further: nearly all actives have a fitted effect of over 45% in size. The gist of the method:
as §2

Experiment [11] is described as follows: qHTS assay to identify small molecule antagonists of the estrogen receptor alpha (ER-alpha) signaling pathway using the BG1 cell line in the presence of 0.1 nM 17-beta-estradiol - cell viability counter screen (AID 1259241). Further: nearly all actives have a fitted effect of over 40% in size. The gist of the method:
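In this screen, hormone-deprived VM7Luc4E2 cells were seeded at 4,000 per well, dosed with compound and 0.1 nM estradiol final, and incubated 22 hr at 37C and 5% CO2; fluorogenic live-cell protease signal reported viability.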

The nature of experiment [12]: qHTS assay to identify small molecule antagonists of the androgen receptor (AR) signaling pathway using the MDA cell line in the presence of 0.5 nM R1881 - cell viability counter screen (AID 1259242). Further: nearly all actives have a fitted effect of over 45% in size. The gist of the method:
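Cytotoxicity toward MDA-kb2 cells is measured by CellTiter-Fluor live-cell protease fluorescence after 16 hr compound exposure at 37C in the presence of 0.5 nM R1881 stimulator.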

For experiment [13], the target named is Androgen receptor (Homo sapiens) (UniProt P10275). Put plainly: qHTS assay to identify small molecule antagonists of the androgen receptor (AR) signaling pathway using the MDA cell line in the presence of 0.5 nM R1881 (AID 1259243). Further: nearly all actives have a fitted effect of over 50% in size. The gist of the method:
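Steps: seed MDA-kb2 cells, incubate 5 hr at 37C; pin-transfer compounds in DMSO; add R1881 to 0.5 nM final; incubate 16 hr; add ONE-Glo, wait 30 min at room temperature; read luminescence.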

Experiment [14] has as its target Estrogen receptor (Homo sapiens) (UniProt P03372). The experiment is described as follows: qHTS assay to identify small molecule antagonists of the estrogen receptor alpha (ER-alpha) signaling pathway using the BG1 cell line in the presence of 0.1 nM 17-beta-estradiol (AID 1259244). Further: nearly all actives have a fitted effect of over 50% in size. The gist of the method:
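After 5 days in hormone-depleted medium (charcoal-stripped serum, no phenol red), VM7Luc4E2 cells were seeded, incubated 24 h, then co-treated with compound and 0.1 nM (final) estradiol for 22 h before luminescence detection.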

Experiment [15] in a line: qHTS assay to identify small molecule HDAC inhibitors (AID 1259364). Further: top concentration of the series differs between compounds; nearly all actives have a fitted effect of over 45% in size. The gist of the method:
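Homogeneous cell-based luminescent assay of endogenous class I/II HDAC activity; HCT-116 cells, 2 h compound exposure, 30 min HDAC-Glo development at RT.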

Experiment [16] can be described thus: qHTS assay to identify small molecule HDAC inhibitors - cell viability counter screen (AID 1259365). The gist of the method:
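Measured quantity is CellTiter-Glo luminescence from wild-type HCT-116 cells after compound incubation of 2hr at 37C, 5% CO2; reagent developed 30min at room temperature.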

A short description of experiment [17]: qHTS assay to identify small molecule agonists of the sonic hedgehog signaling (Shh) pathway - cell viability counter screen (AID 1259366). Further: nearly all actives have a fitted effect of over 50% in size. The procedure, abridged:
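In quantitative high-throughput format, 3T3 Gli1-Luc cells were exposed to compounds for 24hr and multiplexed for viability using CellTiter-Fluor, incubated 1hr at 37C before the fluorescence read.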

Experiment [18] in a line: qHTS assay to identify small molecule antagonists of the sonic hedgehog signaling (Shh) pathway - cell viability counter screen (AID 1259367). Further: nearly all actives have a fitted effect of over 55% in size. The gist of the method: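 Using CellTiter-Fluor, viability of Gli1-Luc reporter 3T3 cells is read by fluorescence in the wells used for the Shh luciferase assay. Treatment lasts 23 hr with conditioned medium, then reagent 1 hr at 37C.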

Experiment [19] in a line: qHTS assay to identify small molecule agonists of the sonic hedgehog signaling (Shh) pathway (AID 1259368; calls by dose curve;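 further: NIH/3T3-derived 3T3Gli1-Luc cells carrying a stable Gli1-driven firefly luciferase reporter; series mostly up to about 92 µM; nearly all actives have a fitted effect of over 15% in size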). The gist of the method:
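Steps: seed 3T3 Gli1-Luc cells, incubate 4 hr at 37 C, pin-transfer compounds in DMSO alongside a positive control, incubate 24 hr, add luciferase detection reagent, wait 30 min at room temperature, read luminescence.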

A short description of experiment [20]: qHTS assay to identify small molecule phospholipidosis (PLD) inducers (AID 1259344; active means well fitted curve in the direction sought with a large enough effect; an effect the other way counts as inactive or inconclusive; further: potency means the concentration at half of the fitted maximal effect). The procedure, abridged: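 Fluorescent phospholipid staining (LipidTOX Red) measured by automated microscopy in fixed HepG2 cells after 24 h treatment; nuclei counterstained with Hoechst 33342; amiodarone as reference inducer.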

A number with no mark means an inactive call. Records with an inconclusive call do not appear. Calls of active or inactive are those of the source. Unless noted, the call rests on the fitted dose curve; in most records, active means well fitted curve in the direction sought with a large enough effect in the repeat runs; inconclusive means weak or mixed curves; inactive means no such curve, though single readings can be large; an effect the other way counts as inactive or inconclusive.
On the % scale 0 is the no-effect control and ±100 the full control effect.

Estrogen receptor (Homo sapiens), sequence (P03372 whole entry, looked up): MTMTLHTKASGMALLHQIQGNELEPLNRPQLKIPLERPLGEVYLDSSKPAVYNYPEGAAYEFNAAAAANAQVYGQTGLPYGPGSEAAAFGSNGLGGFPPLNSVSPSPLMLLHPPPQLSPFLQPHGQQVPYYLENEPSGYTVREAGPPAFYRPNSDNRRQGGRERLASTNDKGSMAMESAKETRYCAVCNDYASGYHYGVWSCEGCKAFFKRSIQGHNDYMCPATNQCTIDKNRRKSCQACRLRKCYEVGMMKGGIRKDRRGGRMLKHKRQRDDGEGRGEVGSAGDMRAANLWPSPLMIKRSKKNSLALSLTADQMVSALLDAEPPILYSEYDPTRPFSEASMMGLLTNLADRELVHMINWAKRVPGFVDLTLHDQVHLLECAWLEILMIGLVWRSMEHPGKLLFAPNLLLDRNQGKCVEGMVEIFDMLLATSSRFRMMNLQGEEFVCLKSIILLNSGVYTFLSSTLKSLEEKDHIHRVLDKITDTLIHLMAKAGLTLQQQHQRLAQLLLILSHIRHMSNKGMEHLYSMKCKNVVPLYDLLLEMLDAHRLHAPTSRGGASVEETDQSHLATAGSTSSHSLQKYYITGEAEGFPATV
Androgen receptor (Homo sapiens), sequence (P10275 whole entry, looked up): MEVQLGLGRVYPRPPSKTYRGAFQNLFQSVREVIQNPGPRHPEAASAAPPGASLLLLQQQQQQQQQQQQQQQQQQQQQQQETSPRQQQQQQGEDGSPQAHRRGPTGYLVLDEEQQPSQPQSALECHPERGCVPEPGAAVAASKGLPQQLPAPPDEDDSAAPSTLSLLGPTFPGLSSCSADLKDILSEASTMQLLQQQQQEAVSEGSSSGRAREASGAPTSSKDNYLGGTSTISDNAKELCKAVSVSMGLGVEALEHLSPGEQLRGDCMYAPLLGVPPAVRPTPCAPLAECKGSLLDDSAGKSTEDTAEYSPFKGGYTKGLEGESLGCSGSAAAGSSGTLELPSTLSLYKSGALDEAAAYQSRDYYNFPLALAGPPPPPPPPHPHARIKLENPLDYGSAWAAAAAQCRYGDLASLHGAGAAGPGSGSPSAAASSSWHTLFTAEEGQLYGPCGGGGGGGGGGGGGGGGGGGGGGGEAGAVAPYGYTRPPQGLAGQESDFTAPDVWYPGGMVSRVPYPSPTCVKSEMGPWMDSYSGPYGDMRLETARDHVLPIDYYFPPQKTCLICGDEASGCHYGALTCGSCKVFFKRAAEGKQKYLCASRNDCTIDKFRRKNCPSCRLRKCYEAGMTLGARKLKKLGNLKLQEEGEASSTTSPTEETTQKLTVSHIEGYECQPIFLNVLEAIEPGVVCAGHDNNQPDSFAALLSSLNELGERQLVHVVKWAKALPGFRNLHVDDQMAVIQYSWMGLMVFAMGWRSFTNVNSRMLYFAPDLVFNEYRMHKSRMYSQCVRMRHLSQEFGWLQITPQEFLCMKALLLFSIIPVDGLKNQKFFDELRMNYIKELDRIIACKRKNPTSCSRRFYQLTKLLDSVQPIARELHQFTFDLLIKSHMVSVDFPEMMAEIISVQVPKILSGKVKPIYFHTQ

With `CCOC(=O)C(=O)CCc1ccccc1`, the Potency result in experiment [1], in [2], in [3], in experiment [4], in experiment [5] and in experiment [6] was “inactive” in each case. Further, the Potency result in [7], in experiment [8], in experiment [9], in [10], in experiment [11] and in experiment [12] was “inactive” each time. Further, the Potency result in experiment [13], in experiment [14], in [15], in experiment [16], in experiment [17] and in [18] was “inactive” throughout. In addition, the outcome in experiment [19] was inactive.
On to `CC1OC(=O)C(C)OC1=O` (stereo not drawn), for which the Potency result in experiment [1], in [2], in [3], in experiment [4], in [5] and in [6] was “inactive” throughout. Besides, the Potency result in experiment [7], in experiment [8], in [9], in experiment [10], in experiment [11] and in experiment [12] was “inactive” each time. Moreover, the Potency entry in experiment [14], in experiment [15], in experiment [16], in experiment [17] and in experiment [18] was “inactive” throughout. In experiment [19], the outcome was inactive.
For `Nc1cccc(S(=O)(=O)c2cccc(N)c2)c1`, the Potency entry in experiment [1], in experiment [2], in experiment [3], in [4], in experiment [5] and in experiment [6] was “inactive” each time. Moreover, the Potency result in experiment [7], in experiment [8], in experiment [9], in experiment [10], in [11] and in experiment [12] was “inactive” in each case. The Potency result in experiment [14], in experiment [15], in experiment [16], in [17] and in experiment [18] was “inactive” in each case. Moreover, the molecule was classed as inactive in [19].
On to `NCC(=O)O`, for which the cytotoxicity increase in [1] is 1.64% [at 15.8 µM]; in experiment [3], 1.6% [at 15.8 µM]; in [4], 12.2% [at 15.8 µM]; in [10], 1.21% [at 15.8 µM]. Besides, in experiment [2], the cytotoxicity is 6.15% [at 15.8 µM]. Also, in [5], the activity change, negative = cytotoxic is 8.2% [at 15.8 µM]. Besides, the activity change, negative = cytotoxicity in [6] is 3.07% [at 15.8 µM]; in experiment [7], 10.2% [at 15.8 µM]; in experiment [9], 5.3% [at 15.8 µM]; in [11] it was -1.87% [at 19 µM]; in [16], 4.81% [at 19 µM]. Further, the activity change in [8] was -1.23% [at 15.8 µM, hits give high values]; in experiment [19], -0.0794% [at 18.9 µM]. In addition, the viability change, negative = cytotoxic in [12] is -5.8% [at 19 µM]; in experiment [17], -1.71% [at 19 µM]; in experiment [18] it was 1.33% [at 19 µM]. Besides, the Potency result in experiment [14] and in experiment [20] was “inactive” in each case. Further, the activity change, negative = inhibition in experiment [15] was -0.526% [at 19 µM].
For the molecule `CCCCC(=O)OCC(=O)[C@H]1[C@H](C)C[C@H]2[C@@H]3C[C@H](F)C4=CC(=O)C=C[C@]4(C)[C@@]3(F)[C@@H](O)C[C@@]21C`, the Potency entry in experiment [1], in experiment [2], in experiment [3], in experiment [4], in experiment [5] and in [6] was “inactive” throughout. For the same molecule, the Potency entry in [7], in experiment [8], in [10], in [11], in experiment [12] and in experiment [14] was “inactive” throughout. In addition, the Potency entry in [15], in experiment [16], in experiment [17] and in experiment [18] was “inactive” throughout. Moreover, the Potency in experiment [9] was 0.952 µM (active). For the same molecule, the PLD induction in experiment [20] is -1.62% [at 7.66 µM]. The outcome in experiment [19] was inactive.
In the case of `C#Cc1cccc(Nc2ncnc3cc(OCCOC)c(OCCOC)cc23)c1`, the Potency entry in experiment [1], in experiment [2], in experiment [3], in experiment [4], in [5] and in experiment [6] was “inactive” each time. Also, the Potency result in experiment [7], in experiment [8], in [9], in experiment [10], in experiment [11] and in experiment [12] was “inactive” each time. Moreover, the Potency result in experiment [14], in experiment [15] and in [16] was “inactive” each time. Moreover, in experiment [20], the Potency is 10 µM (active). Moreover, the molecule was classed as inactive in [19].
Regarding `CCCCO`, the Potency result in [1], in experiment [2], in experiment [3], in [4], in [5] and in experiment [6] was “inactive” each time. The Potency entry in experiment [7], in experiment [8], in [9], in [10], in experiment [11] and in [12] was “inactive” each time. The Potency result in experiment [20], in [15], in [16], in [17] and in experiment [18] was “inactive” in each case. In [19], the result was inactive.
